Assay [1] can be described thus: compounds binding Alexa647 anti-His antibody – biochemical, small-molecule microarray, 635 nm fluorescence, artefact control for SMM control protein annotation, primary screen (AID 1128).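 Also: score merges feature fluorescence with signal-to-noise for each printed compound spot.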 As to conditions: higher = more signal.
The subject of assay [2] is Human papillomavirus type 1a E7 protein (residues 1-88). Description: HPV1a E7 small-molecule binders, primary screen, biochemical, small-molecule microarray, residues 1-88, 635 nm (AID 1129). As to conditions: small-molecule microarray binding, fluorescence 635 nm; higher = more signal.
Assay [3] has as its target Focal adhesion kinase 1 (Homo sapiens) (UniProt Q05397). Put plainly: PTK2 protein binding on printed compound slides – biochemical, small-molecule microarray, 635/667 nm fluorescence, BSA, DTT, primary screen (AID 1130).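 Also: composite of spot emission at 667 nm and signal to noise over triplicate slides.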 As to conditions: 635 nm fluorescence, higher = more signal.
Assay [4] deals with Fibrinogen (Alexa647-labelled). Description: Alexa647-fibrinogen binding to printed small molecules – biochemical, small-molecule microarray, 635/667 nm fluorescence, artefact control for SMM control-protein annotation, profiling panel (AID 1131).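 Also: z-score merges 667 nm fluorescence with per-spot signal-to-noise over triplicate slides.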 As to conditions: fibrinogen-A647 binding fluorescence, higher = more signal.
Assay [5] concerns the target Follistatin (Homo sapiens) (UniProt P19883). Put plainly: FST protein binding to printed compounds – biochemical, small-molecule microarray, 635/667 nm fluorescence, primary screen (AID 1132). As to conditions: 635 nm fluorescence, higher = more signal.
In assay [6] the target is Fibroblast growth factor 2 (Homo sapiens) (UniProt P09038). Put plainly: basic fibroblast growth factor binding to printed compounds – biochemical, small-molecule microarray, 635/667 nm fluorescence, primary screen (AID 1133). As to conditions: FGF2, fluorescence 635/667, higher = more signal.
Chain of Fibroblast growth factor 2 (Homo sapiens) (P09038 whole entry, looked up): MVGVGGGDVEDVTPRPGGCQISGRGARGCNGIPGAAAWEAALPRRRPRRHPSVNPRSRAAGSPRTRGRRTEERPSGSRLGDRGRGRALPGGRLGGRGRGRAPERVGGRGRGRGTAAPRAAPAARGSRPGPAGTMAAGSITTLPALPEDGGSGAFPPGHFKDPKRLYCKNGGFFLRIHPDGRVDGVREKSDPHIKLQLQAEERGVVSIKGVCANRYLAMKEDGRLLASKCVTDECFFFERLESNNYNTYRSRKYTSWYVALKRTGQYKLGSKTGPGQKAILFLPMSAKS
Assay [7] can be described thus: JC-1 mitochondrial potential readout, lung cancer cells – cell-based, A549, JC-1 fluorescence, basal, 24 h, 100 nL, profiling panel (AID 1138).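 Also: A549 lung adenocarcinoma cells under basal conditions with no added stimulus; test concentration not given here.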 As to conditions: higher = more signal.
The subject of another assay is Lefty1. Description: Lefty1 protein binding to printed compounds – biochemical, small-molecule microarray, 635/667 nm fluorescence, primary screen (AID 1139). As to conditions: fluorescence 635/667, higher = more signal.
The subject of assay [8] is wheat germ agglutinin (Triticum aestivum), Alexa647-labelled. Put plainly: Alexa647-WGA lectin binding to printed small molecules – biochemical, small-molecule microarray, 635/667 nm fluorescence, artefact control for SMM control-protein annotation, profiling panel (AID 1140).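 Also: score merges 667 nm feature emission with signal to noise over triplicate slides.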 As to conditions: WGA-A647 binding, 635 nm fluorescence, higher = more signal.
For assay [9], the target named is Luciferin 4-monooxygenase (Photinus pyralis) (UniProt P08659). Put plainly: inhibition of purified Photinus pyralis luciferase – biochemical, luminescence, purified enzyme, 2006 set, primary screen (AID 1141).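 Also: cell-free assay with purified firefly luciferase at 100 ng per well in PBS; test concentration not given here.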 As to conditions: purified firefly luciferase, SteadyGlo luminescence, 30 min; higher = more signal, called active from +8 up or from −8 down.
Chain of Luciferin 4-monooxygenase (Photinus pyralis) (P08659 whole entry, looked up): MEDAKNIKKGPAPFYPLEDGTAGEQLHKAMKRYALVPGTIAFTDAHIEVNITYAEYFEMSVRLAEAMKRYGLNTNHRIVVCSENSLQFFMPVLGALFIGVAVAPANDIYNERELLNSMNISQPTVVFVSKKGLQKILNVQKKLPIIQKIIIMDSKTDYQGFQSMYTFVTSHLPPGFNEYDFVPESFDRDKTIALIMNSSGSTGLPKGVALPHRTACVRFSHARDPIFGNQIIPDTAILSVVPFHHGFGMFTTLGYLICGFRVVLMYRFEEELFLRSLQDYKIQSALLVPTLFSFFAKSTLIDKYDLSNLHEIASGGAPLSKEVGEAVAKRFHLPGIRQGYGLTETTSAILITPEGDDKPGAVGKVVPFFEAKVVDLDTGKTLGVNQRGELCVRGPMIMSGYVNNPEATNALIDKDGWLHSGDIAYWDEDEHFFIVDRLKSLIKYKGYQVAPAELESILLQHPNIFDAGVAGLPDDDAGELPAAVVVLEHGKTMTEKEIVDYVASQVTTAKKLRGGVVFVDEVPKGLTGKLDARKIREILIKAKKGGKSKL
For assay [10], the system named is Wnt5a (protein binding on small-molecule microarray). Description: small molecules binding Wnt5a protein – biophysical, small-molecule microarray, 635/667 nm fluorescence, primary screen (AID 1142).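 Also: fluorescence read at 667 nm with signal to noise per printed feature.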 As to conditions: 635 nm fluorescence, higher = more signal.
Assay [11] in a line: ATP-based viability of Huh7 replicon cells – cell-based, CellTiter-Glo luminescence, basal, 48 h, cytotoxicity control for HCV replication inhibitor project, primary screen (AID 1143).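 Also: Huh7 hepatoma cells carrying a hepatitis C replication reporter with no stimulus; test concentration not given here.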 As to conditions: higher = more signal, called active from +8 up or from −8 down. Background: In antiviral work, replicon cells carry a viral genome segment that copies itself.
Assay [12] is described as follows: Pseudomonas biofilm growth suppression – PAO1 strain, BacTiter-Glo luminescence, LB-PBS, primary screen (AID 1144). As to conditions: P. aeruginosa PAO1 biofilm, 12 h, higher = more signal.
Assay [13] can be described thus: basal CRE-LacZ reporter activity in PC12 – cell-based, unstimulated, primary screen (AID 1145). As to conditions: no forskolin, luminescence, 4.5 h, higher = more signal, called active from +8 up or from −8 down.
The nature of assay [14]: forskolin-driven CRE-LacZ activity in PC12 – cell-based, CRE-LacZ reporter, forskolin-stimulated, primary screen (AID 1146).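 Also: PC12 cells with 6xCRE LacZ reporter stimulated by forskolin 10 µM; beta-galactosidase reporter signal reflecting CREB driven transcription.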 As to conditions: luminescence, 4.5 h, higher = more signal, called active from +8 up or from −8 down.
Assay [15] deals with Streptavidin (Streptomyces avidinii) (UniProt P22629). Description: compounds binding control protein streptavidin – biophysical, small-molecule microarray, 635/667 nm fluorescence, artefact control for SMM compound annotation, primary screen (AID 1147).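 Also: signal reflects streptavidin binding to arrayed compounds as a control protein.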 As to conditions: higher = more signal.
Chain of Streptavidin (Streptomyces avidinii) (P22629 whole entry, looked up): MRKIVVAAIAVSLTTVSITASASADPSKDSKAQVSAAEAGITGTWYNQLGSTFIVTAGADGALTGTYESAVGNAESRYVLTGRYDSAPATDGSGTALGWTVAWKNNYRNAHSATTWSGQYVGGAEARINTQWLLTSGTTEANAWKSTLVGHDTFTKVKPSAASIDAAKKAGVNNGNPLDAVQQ
Assay [16] in a line: probe aInhba binding on compound microarray – biochemical, small-molecule microarray, 635/667 nm fluorescence, primary screen (AID 1148).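 Also: score merges 667nm spot fluorescence with signal-to-noise for antibody binding to printed compounds.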 As to conditions: higher = more signal.
Assay [17] addresses Torsin-1A (Homo sapiens) (UniProt O14656). Description: TOR1A wild-type binding on microarray – cell lysate, small-molecule microarray, lysate, 635/667 nm, primary screen (AID 1149). As to conditions: COS7 hTOR1A-WT lysate, 635 nm fluorescence, higher = more signal.
Assay [18] shares this target. Description: torsin A mutant lysate binding on microarrays – cell lysate, small-molecule microarray, COS7 lysate, 635/667 nm fluorescence, primary screen (AID 1150).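 Also: score pools 667 nm emission and signal to noise measuring lysate protein binding.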 As to conditions: COS7 hTOR1A mutant lysate, 635 nm fluorescence, higher = more signal.
In assay [19] the test system is Sonic hedgehog protein (Shh). Description: Sonic hedgehog microarray binding compounds – biochemical, small-molecule microarray, 635/667 nm fluorescence, primary screen (AID 1151).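 Also: Shh protein binding to compounds spotted on small-molecule microarray slides; score combines spot fluorescence intensity with signal-to-noise across triplicate slides.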 As to conditions: 635 nm fluorescence, higher = more signal.

“And” between values parts separate entries of the source, which are not always exact repeats. Equal values may be shown once. The source made the active and inactive calls. Unless noted, no rule for the calls is given here.

Chain of Focal adhesion kinase 1 (Homo sapiens) (Q05397 whole entry, looked up): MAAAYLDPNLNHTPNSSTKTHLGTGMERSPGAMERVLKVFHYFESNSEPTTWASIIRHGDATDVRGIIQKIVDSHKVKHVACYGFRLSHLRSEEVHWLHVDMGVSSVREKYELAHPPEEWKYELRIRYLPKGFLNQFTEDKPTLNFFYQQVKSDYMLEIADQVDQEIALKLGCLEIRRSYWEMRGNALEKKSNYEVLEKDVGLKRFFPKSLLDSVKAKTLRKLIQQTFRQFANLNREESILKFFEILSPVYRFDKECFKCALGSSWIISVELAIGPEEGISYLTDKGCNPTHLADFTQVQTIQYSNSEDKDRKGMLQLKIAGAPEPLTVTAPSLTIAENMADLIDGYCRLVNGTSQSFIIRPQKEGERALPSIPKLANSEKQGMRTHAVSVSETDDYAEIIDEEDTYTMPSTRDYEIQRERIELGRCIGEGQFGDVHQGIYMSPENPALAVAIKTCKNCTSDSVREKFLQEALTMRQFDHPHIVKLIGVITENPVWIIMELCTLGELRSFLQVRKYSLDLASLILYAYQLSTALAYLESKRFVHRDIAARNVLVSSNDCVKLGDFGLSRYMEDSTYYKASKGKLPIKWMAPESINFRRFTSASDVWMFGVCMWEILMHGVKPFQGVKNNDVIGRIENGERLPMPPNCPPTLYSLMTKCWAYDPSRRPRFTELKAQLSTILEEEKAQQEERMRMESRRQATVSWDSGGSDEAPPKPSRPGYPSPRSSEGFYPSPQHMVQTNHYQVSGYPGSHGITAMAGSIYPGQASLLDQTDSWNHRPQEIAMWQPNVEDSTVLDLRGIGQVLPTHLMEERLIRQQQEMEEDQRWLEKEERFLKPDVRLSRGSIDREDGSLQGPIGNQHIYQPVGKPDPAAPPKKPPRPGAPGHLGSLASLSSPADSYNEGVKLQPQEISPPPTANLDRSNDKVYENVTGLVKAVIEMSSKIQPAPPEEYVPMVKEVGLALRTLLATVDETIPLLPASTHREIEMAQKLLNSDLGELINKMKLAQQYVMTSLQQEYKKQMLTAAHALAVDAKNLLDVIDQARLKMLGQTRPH
Chain of Torsin-1A (Homo sapiens) (O14656 whole entry, looked up): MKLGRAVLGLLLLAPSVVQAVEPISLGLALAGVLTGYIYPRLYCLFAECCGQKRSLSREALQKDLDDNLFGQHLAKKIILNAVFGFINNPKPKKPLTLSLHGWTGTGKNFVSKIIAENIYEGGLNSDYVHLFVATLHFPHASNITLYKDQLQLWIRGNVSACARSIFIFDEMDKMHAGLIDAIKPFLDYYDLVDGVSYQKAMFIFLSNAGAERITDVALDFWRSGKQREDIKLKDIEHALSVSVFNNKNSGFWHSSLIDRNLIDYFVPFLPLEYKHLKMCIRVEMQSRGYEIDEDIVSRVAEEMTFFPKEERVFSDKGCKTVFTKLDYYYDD
Chain of Follistatin (Homo sapiens) (P19883 whole entry, looked up): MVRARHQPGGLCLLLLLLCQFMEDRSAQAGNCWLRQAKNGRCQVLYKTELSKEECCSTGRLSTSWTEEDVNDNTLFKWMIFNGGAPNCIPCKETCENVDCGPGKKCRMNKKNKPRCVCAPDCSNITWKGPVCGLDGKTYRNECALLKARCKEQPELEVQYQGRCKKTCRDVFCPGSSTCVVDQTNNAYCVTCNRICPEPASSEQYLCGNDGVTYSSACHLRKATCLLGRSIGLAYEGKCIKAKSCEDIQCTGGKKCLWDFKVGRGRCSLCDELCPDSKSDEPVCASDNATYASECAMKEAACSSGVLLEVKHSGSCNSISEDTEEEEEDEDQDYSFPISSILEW

For `CCOC(=O)c1ccc(NC(=O)O[C@H]2[C@H](OC(=O)Nc3ccccc3)[C@@H](OC(=O)Nc3ccccc3)[C@@H](OC)O[C@@H]2CO)cc1`, the composite z-score in assay [1] is 2.39 and 2.88; in assay [2] it was 1.26 and 1.28; in [3], 1.78 and 0.545; in [4], 1; in assay [5], 1.2 and 1.4; in assay [6] it was 0.601 and 1.59. For the same compound, the composite z-score was 0.88 and 1.51 with Lefty1; 1.32 and 1.12 in assay [8]; 0.493 and 0.437 in [10]; 1.64 and 0.53 in [15]; 0.333 and 0.0982 in [16]; 1.19 and 0.89 in the assay with Torsin-1A (Homo sapiens) [17]. The composite z-score with Torsin-1A (Homo sapiens) [18] is 0.556 and 0.56; in assay [19], 0.955 and 1.97. The z-score in [7] is -1.02 and -1.32; in [9] it was -0.427 (inactive) and -0.249 (inactive); in assay [11] it was -4.44 (inactive) and -4.14 (inactive); in assay [12], 0.0469 (inactive) and -1.32 (inactive); in assay [13], 1.55 (inactive) and -0.552 (inactive); in assay [14] it was -1.38 (inactive) and -1.61 (inactive).

For the compound `C=CCN(CCCCC)C(=O)C1N(CCCCCCO)C(=O)C2C(C(=O)O)C3C=CC21O3` (stereo not given), the composite z-score in assay [1] was -2.31 and 0.41; in assay [2], -0.813 and -0.519; in assay [3] it was -0.687 and -0.922; in assay [4], -1.63 and -1.36; in assay [5], -2.64 and -1.13; in [6], -2.25 and -2.14. Also, the composite z-score in the assay with Lefty1 is -1.55 and -1.07; in [8], -1.8 and -0.883; in [10], -0.332 and -1.43; in assay [15], -1.69 and -1.59; in assay [16] it was -0.173 and -0.233; with Torsin-1A (Homo sapiens) [17], -2.55 and -3.31. Further, the composite z-score is -1.53 and 0.765 with Torsin-1A (Homo sapiens) [18]; -0.661 and -1.21 in assay [19]. Further, the z-score is -0.194 and 0.588 in assay [7]; 0.0975 (inactive) and -0.324 (inactive) in assay [9]; 0.289 (inactive) and 0.729 (inactive) in assay [11]; 1.69 (inactive) and 2.31 (inactive) in [12]; 0.333 (inactive) and -0.497 (inactive) in assay [13]; -0.587 (inactive) and -0.0866 (inactive) in assay [14].

Take `COC(=O)C1=C(C)N(Cc2ccccc2)C2=C(C(C)=O)[C@H](c3ccccc3)[C@@](O)(C(=O)OC)C(=O)N2[C@@H]1c1ccccc1`: the composite z-score was 0.313 and -0.605 in [1]; 1.06 and -0.558 in assay [2]; 0.113 and -0.651 in assay [3]; 0.963 and 0.0691 in assay [4]; 0.764 and -0.238 in assay [5]; 0.745 and 0.282 in [6]. Further, the composite z-score was 0.638 and -0.0574 with Lefty1; 0.493 and -0.348 in assay [8]; 0.142 and -0.0685 in [10]; 0.499 and -0.212 in [15]; 0.105 and -0.171 in assay [16]; 0.576 and -0.313 with Torsin-1A (Homo sapiens) [17]. Besides, the composite z-score with Torsin-1A (Homo sapiens) [18] was 0.9 and -0.211; in assay [19], 0.686 and 0.16. Also, the z-score in assay [7] was 3.76 and 1.44; in assay [9], -1.12 (inactive) and -2.89 (inactive); in [11] it was -0.912 (inactive) and -3.17 (inactive); in [12], -1.5 (inactive); in [13], 1.1 (inactive) and 0.916 (inactive); in assay [14] it was -0.213 (inactive) and -0.284 (inactive).

Consider `C=C(C)C(=O)OC[C@@H]1CN2[C@@H](CC[C@@H](C)[C@@H]2c2ccc(Br)cc2)C(=O)O1`, for which the composite z-score in [1] was -0.0452; in assay [2], 0.818; in assay [3], 0.213; in assay [4] it was 0.762; in [5], 0.55; in assay [6], 0.854. The composite z-score is 0.966 in the assay on Lefty1; 0.146 in assay [8]; -0.0892 in assay [10]; -0.222 in assay [15]; -0.0895 in [16]; 0.457 in the assay with Torsin-1A (Homo sapiens) [17]. In addition, the composite z-score with Torsin-1A (Homo sapiens) [18] is 0.231; in assay [19], 0.605. The z-score in [7] was 1.77; in assay [9], -0.721 (inactive); in [11] it was -0.0082 (inactive); in assay [12] it was -1.58 (inactive); in assay [13], 1.54 (inactive); in [14], 0.11 (inactive).

Values taken from PubChem BioAssay.
